Measurements as given in PubChem BioAssay (EPA / NIEHS).
Activity calls are given as the source filed them. Rule for the calls: active = hit-call score of the fitted dose curve at least 0.9, where 1 is the maximum; inactive = score below 0.9.

Columns and labels:
Conditions in all cases: mRNA level, 48 h; actives raise or lower the signal
CYP2C8 (gene 1558) = experiment: LTEA_HepaRG_CYP2C8: Life Technologies and Expression Analysis (LTEA) Assay for CYP2C8 using HepaRG (AID 2283483)
Procedure, shortened: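 Differentiated HepaRG cells in serum-free induction medium exposed 48 h in duplicate to 8 half-log concentrations from 100 uM in 0.5% DMSO. CYP2C8 mRNA by qRT-PCR normalized to ACTB, GAPDH, POLR2A; bidirectional fit versus DMSO.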

CYP2C9 (gene 1559) = experiment: LTEA_HepaRG_CYP2C9: Life Technologies and Expression Analysis (LTEA) Assay for CYP2C9 using HepaRG (AID 2283484)
Procedure, shortened: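 Differentiated human HepaRG cells in serum-free induction medium were exposed 48 h to chemicals in 8-point half-log series from 100 uM (0.5% DMSO), in duplicate. CYP2C9 mRNA was measured by qRT-PCR, normalized to ACTB/GAPDH/POLR2A, with bidirectional fitting versus DMSO.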

CYP2E1 (gene 1571) = experiment: LTEA_HepaRG_CYP2E1: Life Technologies and Expression Analysis (LTEA) Assay for CYP2E1 using HepaRG (AID 2283485)
Procedure, shortened: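 Differentiated HepaRG cells were treated in duplicate for 48 h with chemicals in 0.5% DMSO, from 100 uM downward in half-log dilutions. RNA was then analysed by qRT-PCR for CYP2E1 induction or loss.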

CYP4A11 (gene 1579) = experiment: LTEA_HepaRG_CYP4A11: Life Technologies and Expression Analysis (LTEA) Assay for CYP4A11 using HepaRG (AID 2283486)
Procedure, shortened: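 Readout is CYP4A11 transcript level by qRT-PCR, normalized to three housekeeping genes and fitted bidirectionally against 0.5% DMSO. Human HepaRG cells were treated 48 h, in duplicate, with an 8-point half-log series topping at 100 uM.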

[1] = read-out: Cytochrome P450 3A4 (Homo sapiens) (UniProt P08684); experiment: LTEA_HepaRG_CYP3A4: Life Technologies and Expression Analysis (LTEA) Assay for CYP3A4 using HepaRG (AID 2283487)
Procedure, shortened: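 In a human hepatic line (HepaRG), duplicate wells were treated 48 h with up to 100 uM chemical in half-log dilutions. Endpoint: CYP3A4 mRNA induction or loss relative to 0.5% DMSO vehicle, by qRT-PCR.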

[2] = read-out: DNA damage-inducible transcript 3 (DDIT3), DDIT3 (gene 1649); experiment: LTEA_HepaRG_DDIT3: Life Technologies and Expression Analysis (LTEA) Assay for DNA damage-inducible transcript 3 (DDIT3) using HepaRG (AID 2283488)
Procedure, shortened: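 Changes in DDIT3 transcript, in either direction relative to 0.5% DMSO vehicle, were quantified by TaqMan qRT-PCR after 48 h chemical exposure of HepaRG cells at 8 concentrations, maximum 100 uM.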

[3] = read-out: Pro-epidermal growth factor (Homo sapiens) (UniProt P01133); experiment: LTEA_HepaRG_EGF: Life Technologies and Expression Analysis (LTEA) Assay for Epidermal growth factor (EGF) using HepaRG (AID 2283489)
Procedure, shortened: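 EGF transcript measured by Fluidigm TaqMan qRT-PCR with three housekeeping genes for normalization, 48 h after dosing HepaRG cultures in duplicate (top 100 uM, half-log steps, 0.5% DMSO vehicle). Gain or loss relative to DMSO fitted.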

[4] = read-out: Early growth response protein 1 (EGR1) transcription factor, EGR1 (gene 1958); experiment: LTEA_HepaRG_EGR1: Life Technologies and Expression Analysis (LTEA) Assay for Early growth response protein 1 (EGR1) transcription factor using HepaRG (AID 2283490)
Procedure, shortened: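 Differentiated HepaRG cells in serum-free induction medium exposed 48 hours, duplicate, to 8 half-log concentrations up to 100 uM in 0.5% DMSO. EGR1 mRNA measured by TaqMan qRT-PCR, normalized to ACTB, GAPDH, POLR2A; bidirectional fit versus DMSO.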

[5] = read-out: Ezrin (EZR), EZR (gene 7430); experiment: LTEA_HepaRG_EZR: Life Technologies and Expression Analysis (LTEA) Assay for Ezrin (EZR) using HepaRG (AID 2283491)
Procedure, shortened: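 Gain or loss of EZR mRNA is scored relative to 0.5% DMSO in human HepaRG cultures treated 48 h with test chemicals in duplicate, eight half-log concentrations from 100 uM.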

[6] = read-out: Cytochrome P450 3A7 (Homo sapiens) (UniProt P24462); experiment: LTEA_HepaRG_CYP3A7: Life Technologies and Expression Analysis (LTEA) Assay for CYP3A7 using HepaRG (AID 2283492)
Procedure, shortened: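 CYP3A7 transcript measured by qRT-PCR (ACTB, GAPDH, POLR2A normalization) after 48 h chemical exposure of HepaRG cells in duplicate. Eight half-log concentrations, maximum 100 uM, 0.5% DMSO vehicle; bidirectional curve fitting against DMSO baseline.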

[7] = read-out: Fatty Acid-Binding Protein 1 (FABP1), FABP1 (gene 2168); experiment: LTEA_HepaRG_FABP1: Life Technologies and Expression Analysis (LTEA) Assay for Fatty Acid-Binding Protein 1 (FABP1) using HepaRG (AID 2283494)
Procedure, shortened: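 Differentiated human HepaRG cells exposed 48 h in serum-free induction medium to eight half-log concentrations up to 100 uM (0.5% DMSO), duplicate. FABP1 mRNA by qRT-PCR, normalised to ACTB, GAPDH, POLR2A; bidirectional fitting against DMSO.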

[8] = read-out: Cytochrome P450 7A1 (Homo sapiens) (UniProt P22680); experiment: LTEA_HepaRG_CYP7A1: Life Technologies and Expression Analysis (LTEA) Assay for Cytochrome P450 7A1 (CYP7A1) using HepaRG (AID 2283496)
Procedure, shortened: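 Gene expression endpoint in human HepaRG liver cells treated for 48 h with test chemicals (up to 100 uM, 0.5% DMSO). Values come from bidirectional concentration-response fitting versus DMSO.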

[9] = read-out: Glutathione S-Transferase (GSTA2), GSTA2 (gene 2939); experiment: LTEA_HepaRG_GSTA2: Life Technologies and Expression Analysis (LTEA) Assay for Glutathione S-Transferase (GSTA2) using HepaRG (AID 2283497)
Procedure, shortened: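 Differentiated human HepaRG cells were exposed in duplicate for 48 h in serum-free induction medium, 8 points from 100 uM top in half-log steps, 0.5% DMSO. GSTA2 mRNA was measured by TaqMan qRT-PCR, normalized to ACTB, GAPDH and POLR2A; bidirectional fit versus DMSO.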

[10] = read-out: growth arrest and DNA damage 45 (GADD45G), GADD45G (gene 10912); experiment: LTEA_HepaRG_GADD45G: Life Technologies and Expression Analysis (LTEA) Assay for growth arrest and DNA damage 45 (GADD45G) using HepaRG (AID 2283499)
Procedure, shortened: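 GADD45G transcript level by qRT-PCR (housekeeping-normalized: ACTB, GAPDH, POLR2A) after 48 h chemical treatment of a single HepaRG lot in serum-free induction medium; eight-point half-log series up to 100 uM in 0.5% DMSO, duplicates, up- or down-regulation scored.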

[11] = read-out: Glutamate-cysteine ligase regulatory (GCLM), GCLM (gene 2730); experiment: LTEA_HepaRG_GCLM: Life Technologies and Expression Analysis (LTEA) Assay for Glutamate-cysteine ligase regulatory (GCLM) using HepaRG (AID 2283500)
Procedure, shortened: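 Human liver HepaRG cultures receive test chemicals for 48 hours at up to 100 uM in 0.5% DMSO. GCLM expression is measured by qRT-PCR and analysed for increases or decreases against vehicle.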

[12] = read-out: Glutathione S-transferase M3 (GSTM3), GSTM3 (gene 2947); experiment: LTEA_HepaRG_GSTM3: Life Technologies and Expression Analysis (LTEA) Assay for Glutathione S-transferase M3 (GSTM3) using HepaRG (AID 2283501)
Procedure, shortened: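 GSTM3 transcript levels came from Fluidigm TaqMan qRT-PCR normalized to three housekeeping genes, fitted in both directions against DMSO. HepaRG cultures received chemicals for 48 h in serum-free induction medium (0.5% DMSO), 8 half-log concentrations up to 100 uM, duplicate.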

[13] = read-out: Heat shock 70 kDa protein 1 (HSPA1A), gene 3303; experiment: LTEA_HepaRG_HSPA1A: Life Technologies and Expression Analysis (LTEA) Assay for Heat shock 70 kDa protein 1 (HSPA1A) using HepaRG (AID 2283502)
Procedure, shortened: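 HSPA1A induction in human HepaRG liver cells is measured after 48 h of chemical treatment (100 uM maximum, 0.5% DMSO vehicle). Expression comes from qRT-PCR normalized to endogenous controls.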

[14] = read-out: Glutamate-cysteine ligase catalytic (GCLC), GCLC (gene 2729); experiment: LTEA_HepaRG_GCLC: Life Technologies and Expression Analysis (LTEA) Assay for Glutamate-cysteine ligase catalytic (GCLC) using HepaRG (AID 2283498)
Procedure, shortened: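 Differentiated HepaRG cells exposed 48 h in serum-free induction medium, eight-point half-log series topping at 100 uM in 0.5% DMSO, duplicates. GCLC mRNA by qRT-PCR normalized to ACTB, GAPDH and POLR2A, fitted bidirectionally versus DMSO.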

Measured: AC50

Cytochrome P450 3A7 (Homo sapiens), sequence (P24462 whole entry, looked up): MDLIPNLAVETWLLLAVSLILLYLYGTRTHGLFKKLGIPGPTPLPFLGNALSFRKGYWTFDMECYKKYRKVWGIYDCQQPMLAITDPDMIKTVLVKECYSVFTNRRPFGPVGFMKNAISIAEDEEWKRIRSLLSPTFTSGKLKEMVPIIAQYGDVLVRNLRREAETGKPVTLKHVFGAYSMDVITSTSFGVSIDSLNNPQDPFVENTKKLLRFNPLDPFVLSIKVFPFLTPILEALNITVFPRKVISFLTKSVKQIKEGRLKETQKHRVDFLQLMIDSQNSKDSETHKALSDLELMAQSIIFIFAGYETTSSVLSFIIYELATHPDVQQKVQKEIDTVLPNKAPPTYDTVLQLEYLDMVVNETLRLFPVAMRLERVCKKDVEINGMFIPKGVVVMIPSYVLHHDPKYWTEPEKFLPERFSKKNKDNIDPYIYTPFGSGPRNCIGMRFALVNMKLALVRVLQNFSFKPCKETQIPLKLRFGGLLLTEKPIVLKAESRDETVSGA
Cytochrome P450 3A4 (Homo sapiens), sequence (P08684 whole entry, looked up): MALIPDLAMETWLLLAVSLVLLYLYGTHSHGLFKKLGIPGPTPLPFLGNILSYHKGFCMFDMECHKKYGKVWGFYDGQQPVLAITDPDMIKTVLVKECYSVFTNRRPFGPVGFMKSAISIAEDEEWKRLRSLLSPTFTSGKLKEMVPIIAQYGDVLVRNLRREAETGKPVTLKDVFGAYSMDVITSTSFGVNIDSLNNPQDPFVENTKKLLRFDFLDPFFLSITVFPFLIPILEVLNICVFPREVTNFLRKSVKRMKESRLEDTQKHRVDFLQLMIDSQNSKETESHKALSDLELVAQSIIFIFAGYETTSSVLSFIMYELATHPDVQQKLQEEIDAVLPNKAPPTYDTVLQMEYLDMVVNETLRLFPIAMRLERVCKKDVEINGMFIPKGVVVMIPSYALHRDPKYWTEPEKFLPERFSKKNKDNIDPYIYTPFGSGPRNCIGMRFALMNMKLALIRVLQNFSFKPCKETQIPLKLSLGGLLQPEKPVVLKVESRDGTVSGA

S=C1NCCN1
active: [13] 0.277 µM
not listed: [14]
inactive: all other assays above

CCCCOC(=O)c1ccccc1C(=O)O
active: [6] 12.7 µM
not listed: [12] | [14]
inactive: all other assays above

CCCSP(=O)(OCC)Oc1ccc(Br)cc1Cl (centres undefined)
active: CYP2E1 (gene 1571) 40.4 µM
not listed: [12] | [14]
inactive: all other assays above

CCOP(=O)(NC(C)C)Oc1ccc(SC)c(C)c1 (centres undefined)
active: CYP2E1 (gene 1571) 34.3 µM | CYP4A11 (gene 1579) 22.4 µM | [7] 23.8 µM | [8] 3.62 µM
not listed: [1] | [12]
inactive: all other assays above

COP(=O)(OC)C(O)C(Cl)(Cl)Cl (centres undefined)
inactive: [2] | [3] | [4] | [5] | [7] | [10] | [11] | [12] | [13]
